Sampled rows, rich in hits. Any-hit rate of the full collection: about 21%.
CHX counter: counter-screen for Shiga toxin inhibitors: cycloheximide protein synthesis inhibition; AID 2314; max response, %; 300,000 tested, 12% active; cell reporter, cycloheximide protein synthesis inhibition counterscreen; in the data active = max response mostly above about 13%, no sharp cut-off; inactive = mostly below about 14%; also: read at 38.3 µM for the half of the compounds with a filed dose
Pf growth 96h: P. falciparum growth inhibition at 96 hour, primary screen for plastid delayed-death inhibitors; P. falciparum luciferase reporter growth, 96 h; Potency, µM (series often up to 28.7 µM), usual class: inhibitors; 320,000 tested, 6.9% active; AID 504834
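Plates of compound plus infected erythrocytes (2% hematocrit, 0.05% parasitemia final) incubate 96 hours, 37 C, 5% CO2. Detection reagent added; reduced luminescence from the parasites' luciferase reporter flags inhibition.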
Shiga inhibitor: inhibitors of Shiga toxin in Vero cells; Vero cells, Shiga toxin protein synthesis inhibition reporter; inhibition, % at 38.7 µM; 290,000 tested, 9.2% active; AID 2315; in the data active = inhibition mostly above about 28%, no sharp cut-off; inactive = mostly below about 43%
NS1 function inh: blocks influenza NS1 protein function | Potency, µM (series often up to 46.1 µM) | 270,000 tested, 0.4% active; calls by dose curve; also: actives are rising curves; nearly all actives have a fitted effect of over 50% in size
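Growth recovery, yeast-based: influenza A NS1 expressed in S. cerevisiae causes slow growth, and suppressors are detected by OD600. The parent strain without NS1 is used as positive control.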
Sm TGR inh: inhibitors of Schistosoma mansoni thioredoxin glutathione reductase. Q962Y6. purified TGR, DTNB reduction, TNB absorbance 405 nm. Potency, µM (titrated, usually from 114 µM), actives largely listed as inhibitors. 360,000 tested, 3% active. AID 485364; also: nearly all actives have a fitted effect of over 60% in size
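Kinetic colorimetric format: TGR-catalysed, NADPH-driven DTNB reduction monitored via TNB absorbance. Enzyme dispensed at 20 nM; compound exposure 15 min at room temperature before reaction start.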
Pf growth 48h: P. falciparum growth inhibition at 48 hours (one generation); Potency, µM (series often up to 28.7 µM), actives largely listed as inhibitors; 310,000 tested, 5.9% active; AID 504832; P. falciparum luciferase growth in erythrocytes, 48 h
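In quantitative HTS format, infected erythrocytes bearing luciferase-reporter parasites were treated for a single generation at 37 C. Luminescence after adding detection reagent served as the growth measure.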
A number is an active result; – = inactive; ? = inconclusive; · = no result given; [ ] = dose if it differs, or a comment. Unless noted, calls follow the shape of the dose curve; as a rule, active = well fitted curve in the direction sought with a large enough effect; inconclusive = small, poorly fitted or top-dose-only effect, or another doubt; inactive = no such curve, though single readings can be large; an effect the other way counts as inactive or inconclusive.

SMILES | CHX counter | Pf growth 96h | Shiga inhibitor | NS1 function inh | Sm TGR inh | Pf growth 48h
CCCC(Oc1ccc(Br)cc1)c1nc2c3cc(OC)c(OC)cc3nc(=S)n2[nH]1 (configuration not stated) | – | – | – | · | – | ?
CCOC(=O)C(C)C1(O)c2ccccc2-c2ncccc21 (configuration not stated) | – | ? | – | – | – | –
Cc1onc(-c2ccc(Cl)cc2)c1-c1ccnc(SCC(=O)Nc2ccc(C(C)C)cc2)n1 | – | ? | – | – | – | ?
COc1ccccc1C(=O)Oc1ccc2c(c1)O/C(=C\c1ccncc1)C2=O | – | – | – | – | – | –
CCCN(Cc1cccs1)C(=O)Nc1cc(Cl)c(OC)cc1OC | · | · | · | · | – | ·
Cc1ccc(CN2CCC(Oc3ccc(C(=O)NCc4ccccn4)cc3)CC2)o1 | – | – | – | – | – | –
Cc1ccc(CNS(=O)(=O)c2ccc(F)c(F)c2)n1C | – | – | – | – | 20µM | –
O=C(c1cc(-c2ccccc2)nc2ccccc12)N1CCOCC1 | – | ? | – | – | – | –
COc1cccc(C2CNC3(CCCC(C)C3)c3[nH]c4ccccc4c32)c1OC (configuration not stated) | – | 9.3µM | – | – | – | ·
CCOC(=O)CNC(=O)C1c2ccccc2Oc2ccccc21 | – | ? | – | – | – | –
Cc1ccc(-n2c(=O)c3ccc(C(=O)NCc4ccco4)cc3n(CC(=O)Nc3ccccc3C(F)(F)F)c2=O)cc1 | · | · | · | · | – | ·
Cc1ccc(CNC(=O)c2oc3ccc(S(=O)(=O)N4CCCC(C)C4)cc3c2C)cc1 (configuration not stated) | · | · | · | · | – | ·
COc1cccc(Cn2c(=O)oc3ccccc32)c1 | 41 | – | 45 | – | – | –
Cc1c(Cl)cccc1NC(=O)CCS(=O)(=O)c1ccc2c(c1)CC(=O)N2C | · | · | · | · | – | ·
Cc1onc(-c2ccccc2)c1C(=O)N1CCN(S(=O)(=O)c2ccc(OC(F)(F)F)cc2)CC1 | – | ? | – | – | – | –
COc1ccc(CC(=O)OCCN(C)C)cc1 | – | – | – | – | – | ·
COC(=O)COc1ccc2c(c1)O/C(=C\c1ccco1)C2=O | 29 | – | 38 | – | 18µM | –
CCn1c(-c2ccc(F)cc2)cnc1SCC(=O)N1CCc2ccccc21 | 34 | – | 97 | – | – | –
CC1CCC(NC(=O)CC(C)(C)Cc2nc3ccccc3c(=O)[nH]2)CC1 (configuration not stated) | 16.0 | ? | – | ? | – | –
Cc1ccc(C(=O)NCCC2=CCCCC2)cc1S(=O)(=O)N1CCOCC1 | · | ? | · | · | – | 12µM
CC(C)OP(=O)(OC(C)C)C(C)NC(=O)Cc1ccccc1 (configuration not stated) | – | – | – | · | – | ?
Cc1ccc(OCCCCn2c(CO)nc3ccccc32)cc1 | – | ? | – | · | – | –
COC(=O)CSc1nc2ccccn2c(=O)c1C=O | 18 | – | 46 | · | – | –
O=C(CCCC(=O)c1ccccc1)Nc1ccc(O)cc1 | – | 10µM | – | – | – | –
CCc1cc(=O)oc2cc(OCC(=O)N3CCC[C@H]3C(=O)O)ccc12 | – | – | – | – | – | –
SMILES | CHX counter | Pf growth 96h | Shiga inhibitor | NS1 function inh | Sm TGR inh | Pf growth 48h
O=C(Nc1ccc(OC(F)(F)F)cc1)c1ccc2nccnc2c1 | 27 | – | 79 | · | – | –[5.75 µM]
CN(C)CCNC(=O)c1ccc2c(=O)n(Cc3ccc(Cl)cc3)c(=S)[nH]c2c1 | – | – | – | – | 44.7µM | ?
CCOc1ccc(C2=C(C=C(C#N)C#N)C(c3ccccc3)c3ccccc3O2)cc1 (configuration not stated) | – | – | – | – | – | 3.7µM
CCCn1c(-c2ccc(F)cc2)cnc1SCC(=O)O | – | · | – | – | – | –
O=Cc1ccc(OC(=O)/C=C/c2ccccc2)cc1 | 34 | – | 25 | – | – | ?
CCOc1ccc(S(=O)(=O)N2CCCCC2)cc1NC(=O)CN1C(=O)NC(C)(c2ccccc2)C1=O (configuration not stated) | · | ? | · | · | – | ?
COc1ccc(NC(=O)c2ccc(COc3ccccc3OC)o2)cc1OC | – | – | – | – | – | –
O=C(NCCN1CCCCC1)c1ccc(F)cc1Cl | 12.0 | – | – | – | – | –
O=C(O)/C(=C\c1ccc(-c2ccc(F)cc2)o1)c1ccccc1 | – | – | – | · | 18µM | –
O=S(=O)(Nc1nc2ccccc2nc1NCc1ccco1)c1ccccc1 | – | · | – | – | – | –
Nc1nc(CN2CCN(c3ccccc3F)CC2)nc(Nc2ccccc2)n1 | – | ? | – | – | – | ?

Bioassay records as filed in PubChem BioAssay.
